Bioassay records from PubChem.
Mdm2 MdmX PPI – human Mdm2/MdmX binding inhibition | inhibition, % at 8 µM | AID 485346 | O15151+Q00987 | actives 3% (n = 330,000) | SaOS-2 split-luciferase Mdm2/MdmX complementation, luminescence;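 active = inhibition of at least 50% at 8 µM in the primary screen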
Target sequence (O15151 whole entry, looked up): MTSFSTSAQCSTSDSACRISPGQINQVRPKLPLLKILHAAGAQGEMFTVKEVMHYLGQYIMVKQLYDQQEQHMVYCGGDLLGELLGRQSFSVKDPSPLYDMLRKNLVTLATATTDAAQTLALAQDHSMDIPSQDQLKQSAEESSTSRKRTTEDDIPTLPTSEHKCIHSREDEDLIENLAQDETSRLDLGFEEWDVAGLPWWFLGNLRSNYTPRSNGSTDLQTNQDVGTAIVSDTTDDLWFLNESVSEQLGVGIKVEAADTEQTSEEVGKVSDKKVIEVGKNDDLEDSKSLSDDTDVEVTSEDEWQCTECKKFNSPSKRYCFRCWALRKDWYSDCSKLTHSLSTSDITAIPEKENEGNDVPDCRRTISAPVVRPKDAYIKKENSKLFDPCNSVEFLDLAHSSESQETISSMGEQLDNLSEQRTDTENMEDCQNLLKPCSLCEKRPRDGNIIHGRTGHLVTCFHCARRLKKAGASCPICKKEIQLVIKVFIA
Target sequence (Q00987 whole entry, looked up): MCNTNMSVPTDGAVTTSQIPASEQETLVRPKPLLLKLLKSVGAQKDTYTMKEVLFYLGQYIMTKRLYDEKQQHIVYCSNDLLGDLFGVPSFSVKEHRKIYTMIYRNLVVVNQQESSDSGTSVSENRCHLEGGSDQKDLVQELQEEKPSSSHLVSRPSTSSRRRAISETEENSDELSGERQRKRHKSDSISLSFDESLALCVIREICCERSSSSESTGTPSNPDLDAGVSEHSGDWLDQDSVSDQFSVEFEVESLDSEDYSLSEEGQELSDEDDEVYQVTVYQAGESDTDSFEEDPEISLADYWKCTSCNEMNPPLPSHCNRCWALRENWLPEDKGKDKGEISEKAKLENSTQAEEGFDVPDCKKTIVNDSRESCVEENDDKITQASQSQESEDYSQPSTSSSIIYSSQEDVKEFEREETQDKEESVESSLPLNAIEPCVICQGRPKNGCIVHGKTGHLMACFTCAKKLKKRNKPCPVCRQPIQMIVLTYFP
PAX8 reporter – PAX8 transcriptional activity inhibition; RMG-I TPO-luciferase reporter, SteadyGlo, 24 h; inhibition, % at 12.6 µM; actives 1.2% (n = 360,000); AID 652154;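 active = mean replicate inhibition at least 60% with every replicate also reaching 60%; inconclusive = only one of the two criteria is met; inactive = mean below 60% and not all replicates reaching 60%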;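 also: luciferase light reporting Pax8 driven TPO promoter activity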
Beta apoptosis – blocks beta cell apoptosis. INS-1E cytokine-induced death, ATP luminescence, 48 h; percent of positive-control rescue, neutral wells zero. AID 435005. actives 0.8% (n = 300,000). protection from apoptosis, % (no concentration beside the values);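 active = Every replicate reaches about 75%, or at least half do and their mean reaches it too, limit read from the data; inconclusive = At least half of replicates reach the limit but their mean does not; inactive = Under half of replicates reach the limit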;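 also: higher means more ATP so stronger rescue from cytokine killing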
Shn3 3UTR inh – Schnurri-3 reporter inhibition in Clone20 osteoblasts | Clone20 osteoblast Shn3 3'UTR firefly luciferase, 24 h | actives 0.52% (n = 360,000) | AID 588674 | inhibition, % at 12.5 µM;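 active = mean inhibition of at least 75% with every replicate also reaching 75%; inconclusive = mean inhibition at least 75% but some replicate below; inactive = mean inhibition below 75%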
CSC inhib – cancer stem cell inhibition | AID 2717 | actives 1.1% (n = 300,000) | inhibition, % at 7.5 µM | cancer stem cell-like cells viability, luminescence; in the data active = inhibition above about 75%; inconclusive = no clear call, values can overlap the other calls; tested in HMLE shEcad cells
Gli-Sufu block – antagonists of Gli-Sufu signaling. Sufu-KO-LIGHT fibroblasts, Gli luciferase reporter luminescence. inhibition, % at 5 µM. actives 0.74% (n = 340,000);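 active = inhibition above about 55%, limit read from the data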
Mdm2 MdmX conf – human Mdm2/MdmX binding inhibition, confirmed; shares compounds with Mdm2 MdmX PPI; luminescent assay; inhibition, % at 8 µM; actives 55% (n = 10,000); in the data active = inhibition above about 40%
FLuc counter – full-length luciferase inhibition in Mdm2/MdmX counter-screen | shares compounds with Mdm2 MdmX PPI | SaOS-2 full-length luciferase counterscreen, luminescence | inhibition, % at 8 µM | actives 77% (n = 6,200) | AID 504607;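 active = mean inhibition at 8 µM reaching about 37%, which flags the compound as non-specific, limit read from the data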;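 also: p53-null SaOS-2 cells with luciferase driven by a doxycycline-inducible promoter; compound on cells about two nights before reading with doxycycline added after day one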
A number is an active result; i = inactive; ? = inconclusive; nt = no result given; + = active, no number. The list is not random: actives were taken first. Their share in the collection is about 4%.

SMILES	Mdm2 MdmX PPI	PAX8 reporter	Beta apoptosis	Shn3 3UTR inh	CSC inhib	Gli-Sufu block	Mdm2 MdmX conf	FLuc counter
O=c1[nH]c(CN2CCN(c3ccccc3)CC2)nc2scc(-c3ccccc3)c12	71.7	i	i	i	i	i	73.0	54.1
COc1cc(/C=N/Nc2snc(SC)c2C#N)cc(OC)c1OC	70	nt	i	i	i	i	73	43
O=[N+]([O-])c1cccc(NC(=S)Nc2nc(-c3ccccc3Cl)cs2)c1	96	i	i	i	86	i	85	63
C[C@@H]1CN([C@@H](C)CO)C(=O)Cc2cc(N(C)C)ccc2O[C@H]1CN(C)CC1CC1	nt	i	nt	nt	nt	nt	nt	nt
C=C1C(C(=O)Nc2ccc(OC)cc2)C1C(=O)Nc1ccc(OC)cc1 (stereo not given)	72	i	i	i	i	i	i	nt
Oc1[nH]c2ccccc2c1N=Nc1nc(Nc2ccccc2)nc(N2CCOCC2)n1	80	?	i	i	i	i	81	59
COc1ccccc1CN(C)C(=O)c1cc(-c2cccs2)nc2ccccc12	61	i	i	i	i	i	i	57
Cc1c(NC(=O)c2cc(-c3ccccc3)nc3ccccc23)c(=O)n(-c2ccccc2)n1C	i	i	i	i	i	i	nt	nt
Cc1ccc(-c2cc(C(F)F)n3ncc(C(=O)Nc4c(C)nn(Cc5c(Cl)cccc5Cl)c4C)c3n2)cc1	80	i	i	i	i	i	i	nt
CCS(=O)(=O)Nc1ccc2c(c1)C(=O)N(C)[C@@H]1CC[C@@H](CC(=O)Nc3ccccc3)O[C@H]1CO2	nt	i	nt	nt	nt	nt	nt	nt
CCOc1cnn(-c2cc(Oc3ccc(C)cc3)ncn2)c(=O)c1Cl	i	nt	i	i	i	i	nt	nt
C[C@@H](O)C#Cc1ccc([C@H]2[C@@H](CO)N3CCCCN(C(=O)c4cccc(F)c4)C[C@@H]23)cc1	nt	i	nt	nt	nt	nt	nt	nt
C[C@@H]1CN([C@@H](C)CO)C(=O)c2cc(-c3cccc(F)c3)cnc2O[C@@H]1CN(C)C(=O)c1cnccn1	nt	i	nt	nt	nt	nt	nt	nt
O=C(c1cc(-c2ccccc2)nn1-c1ccccc1)N1CCN(S(=O)(=O)c2ccc(F)cc2)CC1	i	nt	i	i	i	i	nt	nt
C[C@@H]1CN([C@@H](C)CO)C(=O)c2cc(NC(=O)CCC(F)(F)F)ccc2O[C@@H](C)CCCCO[C@H]1CN(C)Cc1ccccc1	nt	i	nt	nt	nt	nt	nt	nt
Cc1cccc(CN2CCC(C(=O)Nc3cccc(-c4cccc(F)c4)c3)CC2)n1	i	i	i	i	i	i	nt	nt
Cc1ccc(NC(=O)c2cccs2)cc1S(=O)(=O)Nc1cccc(Cl)c1	i	i	i	i	i	i	nt	nt
Cc1ccc(N(CC(=O)NCCc2ccc(F)cc2)S(=O)(=O)c2ccc(Cl)c([N+](=O)[O-])c2)c(C)c1	100	78	i	i	80	i	i	nt
CCc1ccc(-c2csc3[n+]2CCN3C(C)=O)cc1	i	nt	i	i	i	i	nt	nt
O=C(NC[C@@H]1[C@H](c2ccccc2)[C@@H](CO)N1C(=O)Cc1cccnc1)C1CCC1	nt	i	nt	nt	nt	nt	nt	nt
CC(C)c1ccc(/C=C(\c2nc3ccccc3[nH]2)S(=O)(=O)c2ccccc2)cc1	100.3	87.2	102.3	91.7	i	i	100.2	52.7
C[C@@H]1CN([C@@H](C)CO)C(=O)c2cc(NC(=O)c3ccncc3)ccc2O[C@@H](C)CCCCO[C@@H]1CN(C)Cc1ccc(C(F)(F)F)cc1	nt	i	nt	nt	nt	nt	nt	nt
N#C[C@H]1[C@@H](c2ccc(C3=CCCCC3)cc2)[C@H](CO)N1C(=O)NC1CCCCC1	nt	i	nt	nt	nt	nt	nt	nt
Cc1cc(C(=O)Nc2ccc3c(c2)C(=O)N(C)[C@@H]2CC[C@H](CC(=O)NCC(F)(F)F)O[C@@H]2CO3)no1	nt	i	nt	nt	nt	nt	nt	nt
COc1cc(C(=O)NC(=S)Nc2ccccc2N2CCOCC2)cc(OC)c1OC	i	i	i	i	i	i	nt	nt
SMILES	Mdm2 MdmX PPI	PAX8 reporter	Beta apoptosis	Shn3 3UTR inh	CSC inhib	Gli-Sufu block	Mdm2 MdmX conf	FLuc counter
Cn1c(-c2ccccc2)c(C=O)c2ccccc21	i	i	i	i	i	i	nt	nt
CCC(=O)N1C[C@H](C)[C@@H](OC)CN(C)C(=O)c2ccc(NC(=O)NC(C)C)cc2OC[C@H]1C	nt	i	nt	nt	nt	nt	nt	nt
C[C@H]1CN([C@@H](C)CO)C(=O)c2c(c3ccccc3n2C)-c2ccccc2CO[C@@H]1CN(C)C(=O)[C@@H](Cc1ccccc1)N(C)C	nt	i	nt	nt	nt	nt	nt	nt
CC(C)NC(=O)Nc1ccc2c(c1)C(=O)N([C@H](C)CO)C[C@@H](C)[C@@H](CN(C)Cc1ccc(-c3ccccc3)cc1)O2	nt	i	nt	nt	nt	nt	nt	nt
COc1ccc(-c2cc(C(=O)N(C)Cc3cccc(OC)c3OC)c3ccccc3n2)cc1OC	i	i	i	i	i	i	nt	nt
COc1ccc(-c2nc(NC(=O)c3cc(C(C)(C)C)nn3C)sc2C)cc1	61	nt	85	i	81	i	i	nt
CCOc1cc(CNc2ccc3c(c2)OCCO3)cc(Br)c1OCC	73.3	nt	i	i	i	i	69.5	61.8
CC(=O)NCc1ccc(S(=O)(=O)N2CCN(S(=O)(=O)c3ccc4ccccc4c3)CC2)cc1	63	i	nt	i	nt	i	i	nt
CC(NC(=O)/C(C#N)=C/c1ccc([N+](=O)[O-])o1)c1ccccc1 (stereo not given)	100.3	i	i	94.3	nt	i	i	nt
COc1ccc(Cl)cc1NC(=O)CN(C)CC(=O)Nc1ccccc1N1CCOCC1	58	i	i	i	i	i	55	65
Cn1nnnc1SCC(=O)N1CCN(S(=O)(=O)c2ccccc2)CC1	i	i	i	i	i	i	nt	nt
CC(=O)SC1CC2=CC(=O)CCC2(C)C2CCC3(C)C(CCC34CCC(=O)O4)C12 (stereo not given)	51	i	nt	i	i	i	48	96
S=C(Nc1ccccc1)Nc1nc2ccccc2n1CCOc1ccc(Cl)cc1	84	i	i	i	+	i	41	68
Cc1cc(C)c(S(=O)(=O)/N=C2\C=C(Nc3ccc(C(=O)O)cc3)C(=O)c3ccccc32)c(C)c1	78	?	113	i	nt	i	68	51
C=C1C(=O)C=C[C@]2(C)C[C@@H]3OC(=O)[C@](C)(O)[C@H]3C[C@@H]12	73	67	nt	i	?	i	47	i
CO[C@@H]1CN(C)C(=O)c2ccc(NC(=O)Nc3c(C)noc3C)cc2OC[C@@H](C)N(CC2CC2)C[C@H]1C	nt	i	nt	nt	nt	nt	nt	nt
COc1cc(C)nc(NCc2ccccc2)n1	i	i	i	i	i	i	nt	nt
COc1cc(C(=O)NC(=S)Nc2cccc(-c3cc4ccccc4oc3=O)c2)cc(OC)c1OC	52.8	nt	i	i	i	i	i	nt
CCc1ccc(NC(=O)CSc2nc3n[nH]c(C)c3c(=N)n2-c2cccc(OC)c2)cc1	65.7	nt	i	i	i	i	55.8	61.3
C[C@@H]1CN([C@H](C)CO)C(=O)Cc2cc(NS(=O)(=O)c3ccccc3)ccc2O[C@H]1CN(C)C	nt	i	nt	nt	nt	nt	nt	nt
COc1cc2[nH]c3c(N4CCN(c5ccccn5)CC4)ncnc3c2cc1OC	68.8	nt	i	i	i	i	40.6	52.9
